Reference: PubChem BioAssay (NCI)
Where “and” joins values, the source holds several entries; their conditions need not be identical. Equal values may be shown once. The panel holds about 83,000 compounds, 20% with a hit somewhere; the sample as a whole holds those more often.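 Single-dose data. Exposure time 48 hours. Values below 10 considered active.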 Calls of active or inactive are those of the source.

Assays:
Experiment in all cases: NCI-60 one-dose screen, 48 h (100 = growth as untreated, 0 = no growth, -100 = all killed)
Conditions in all cases: 10 µM unless noted
NCI-H23 lung = test system: NCI-H23 lung
NCI-H226 lung = test system: NCI-H226 lung
NCI-H322M lung = test system: NCI-H322M lung
HOP-62 NSCLC = test system: HOP-62 NSCLC
NCI-H460 lung = test system: NCI-H460 lung
HOP-92 NSCLC = test system: HOP-92 NSCLC
NCI-H522 lung = test system: NCI-H522 lung
A549/ATCC NSCLC = test system: A549/ATCC NSCLC
786-0 renal = test system: 786-0 renal
COLO 205 colon = test system: COLO 205 colon

Measured: growth

Oc1ccccc1/C=N\NC(=S)N/N=C/c1ccccc1O
31% (inactive) and 2.87% (active): NCI-H522 lung
inactive: NCI-H23 lung 62.6% and 58.7% | NCI-H226 lung 68.1% and 43.4% | NCI-H322M lung 24.8% and 29.7% | HOP-62 NSCLC 48.9% and 71.5% | NCI-H460 lung 19.5% and 12.5% | HOP-92 NSCLC 45.9% and 62.4% | A549/ATCC NSCLC 32.4% | 786-0 renal 29% and 27.1% | COLO 205 colon 65.6% and 48.7%

CNC(=O)c1cccc(-c2ccc3c(N4CCOC[C@@H]4C)nc(N4CCOC[C@@H]4C)nc3n2)c1
inactive: NCI-H23 lung 18.3% and 10.2%
active: NCI-H226 lung -11.5% and -2.84% | NCI-H322M lung 6.83% and -14.6% | HOP-92 NSCLC -25.3% and -21.5% | A549/ATCC NSCLC 4.83% and -7.57% | 786-0 renal 0.967% and -5.74% | COLO 205 colon 4.53% and -11.4%
10.4% (inactive) and -11.1% (active): NCI-H522 lung
11.4% (inactive) and 9.46% (active): NCI-H460 lung

c1ccc(NCc2ccc3c(c2)OCO3)cc1
inactive: NCI-H23 lung 100% and 105% | NCI-H226 lung 103% and 97.9% | NCI-H322M lung 114% and 99.2% | HOP-62 NSCLC 93.7% and 101% | NCI-H460 lung 105% and 99.4% | NCI-H522 lung 91.1% and 95.6% | A549/ATCC NSCLC 103% and 95.3% | 786-0 renal 102% and 96.8% | COLO 205 colon 113% and 102%

Cc1nn(-c2ccccc2)nc1C(=O)Nc1ccccc1C(=O)NCC1CC1
inactive: NCI-H23 lung 102% and 77.6% | NCI-H226 lung 98.1% and 45.7% | NCI-H322M lung 111% and 76.7% | HOP-62 NSCLC 96.7% and 46.1% | NCI-H460 lung 94.3% and 26.8% | HOP-92 NSCLC 75.8% | NCI-H522 lung 91.9% | A549/ATCC NSCLC 67.8% and 38.7% | 786-0 renal 110% and 35.1% | COLO 205 colon 95.3% and 52.8%

Cn1cnc([N+](=O)[O-])c1Sc1ncnc2nc[nH]c12
inactive: NCI-H23 lung 72.9% and 79.9% | NCI-H226 lung 51.2% and 72.4% | NCI-H322M lung 55.1% and 47.5% | NCI-H460 lung 70.4% and 69% | HOP-92 NSCLC 60.7% and 61.4% | NCI-H522 lung 65.1% and 85.9% | A549/ATCC NSCLC 82% and 107% | 786-0 renal 36.2% | COLO 205 colon 94.5% and 112%
